From PubChem BioAssay (NCI) come the findings set out here.

Compounds without any hit were thinned out: in the full panel of roughly 83,000, 20% have a hit.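 The endpoint reported here, percent growth, reads 100 for growth as untreated, 0 for no net growth and -100 for all cells dead.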 A number with no mark means an inactive call. Calls of active or inactive are those of the source.

This test has as its system SK-MEL-28 melanoma. Briefly: NCI-60 one-dose screen, 48 h (100 = growth as untreated, 0 = no growth, -100 = all killed). The note with it: 10 µM unless noted. As to the method:
Growth inhibition of the SK-MEL-28 human tumor cell line is measured as a screen for anti-cancer activity. Cells are grown in 96 well plates and exposed to the test compound for 48 hours. Compounds are tested at a single concentration, which is 10^-5 M for most compounds. The reported endpoint is percent growth (GI% or GIPRCNT), where numbers from 0 - 100% represent growth inhibition, and numbers from -100% - 0 represent cell death. For example, a value of 40 represents 60% growth inhibition. A value of 0 means no net growth occurred over the course of the experiment. A value of -40 indicates 40% of cells at the beginning of the experiment died by the end of the experiment. A value of -100 means all cells are dead at the end of the experiment.
NCI-60 Human Tumor Cell Lines Screen was performed using the standard one-dose NCI protocol, which is described in more detail at https://dtp.cancer.gov/discovery_development/nci-60/default.htm.
Compounds with GIPRCNT values below 10 were considered active. Activity score was based on GIPRCNT using the following formula: […]
Score is 0 for GIPRCNT values of 100 or above, 50 for GIPRCNT values of 0, and 100 for GIPRCNT values of -100.
As to `C[C@@H](NC(=O)[C@@H](CC(=O)N1CCC(N2CCCCC2)CC1)N1C(=O)[C@@H](N2C(=O)OC[C@@H]2c2ccccc2)[C@H]1/C=C/c1cccc(Cl)c1)c1ccccc1`, the growth was -29.4% (active).

Take `Nc1cc(Cl)cc2cccnc12`: the growth is 113%.

Regarding `O=c1c2c3c(sc2n2cnnc2n1Cc1ccccc1)CCCC3`, the growth was 116%.

On to `CC(C)C1=NOC(=O)C1=Cc1cn(-c2ccccc2)nc1-c1ccc(Br)cc1`, for which the growth was 83.4%.

For `Cc1cc(C)c(O)c(CNCCCCCCNCc2cc(C)cc(C)c2O)c1`, the growth is -82.6% (active).

Take `Fc1cc2[nH]ncc2c2c3c(c(-c4cn[nH]c4)nc12)CCCC3`: the growth was 2.87% (active).

On to `Cc1ccc(S(=O)(=O)N/N=C2\CC3CCC2(C)C3(C)C)cc1` (stereo not given), for which the growth is 102%.

Turning to `O=C(Nc1ccc(Oc2ccc(F)cc2)c(Cl)c1)c1cccnn1`, the growth is 90.9%.

Consider `COc1ccc(C2NC(=O)C(C#N)c3c2sc2c(F)cccc32)cc1` (stereo not given), for which the growth is 52.6%.

`Clc1ccc2nc(-c3ccc(-c4ccc(/C=N/NC5=NCCN5)cc4)s3)cn2c1`: the growth is 99.5%.

For the compound `Cn1cc(-c2nnc(-c3cn(C)c4ncccc34)s2)c2ccccc21`, the growth is 77.4%.

As to `COc1ccc2c(c1)C(C)Cc1c(ncnc1-n1cnc3ccccc31)N2C` (stereo not given), the growth is 59.5%.

With `COc1ccc(C(=O)CSc2nccc(Nc3ccc(C(=O)O)cc3)n2)cc1`, the growth was 100%.

In the case of `C#CCNC(=O)CC[C@@H](C)[C@H]1CC[C@H]2[C@@H]3CC[C@@H]4CC(=O)CC[C@]4(C)[C@H]3CC[C@]12C`, the growth was -84.4% [100 µM] (active).

As for `O=C(NCCCNC(=O)OCc1ccc2cccc(O)c2n1)OCc1ccc2cccc(O)c2n1`, the growth is 64.3%.

Consider `Nc1cccc2c1C(=O)c1cccc(NC(=O)c3ccccc3)c1C2=O`, for which the growth is 44.6%.

Regarding `CC(C)CCNCC(C)(C)O`, the growth was 122%.

Consider `C#C[C@]1(O)CC[C@H]2[C@@H]3CC=C4c5nc(Nc6ccccc6[N+](=O)[O-])sc5CC[C@]4(C)[C@H]3CC[C@@]21C`, for which the growth was 62.1%.

On to `N/C(=N\c1nc2ccccc2[nH]1)NC(=O)Cc1cccc2ccccc12`, for which the growth was 86.9%.

As for `O=C(N[C@@H]1CCCc2ccccc21)[C@H](CCC(=O)N1CCN(C2CCCCC2)CC1)N1C(=O)[C@@H](N2C(=O)OC[C@@H]2c2ccccc2)[C@H]1/C=C/c1ccccc1`, the growth is 24.8%.

Regarding `C[C@]12CCc3c(ccc4cc(O)ccc34)[C@@H]1CC[C@H]2O`, the growth was 99.3%.

As to `c1nc(N2CCOCC2)c2[nH]ccc2n1`, the growth is 106%.

With `C[C@H]1[C@H](C)CC[C@]2(C(=O)O)CC[C@]3(C)C(=CC[C@@H]4[C@@]5(C)C/C(=C/c6ccco6)C(=O)C(C)(C)[C@@H]5CC[C@]43C)[C@H]12`, the growth is -79.2% [100 µM] (active).

Take `O=C(NCCO)c1cccnc1`: the growth was 106%.

Regarding `O=c1cc(-c2ccccc2)oc2c(O)c(O)ccc12`, the growth was 81%.

With `O=C(Nc1ccc(Cl)c(C(F)(F)F)c1)Nc1ccc(-c2cccnc2)cc1N1CCC(CO)CC1`, the growth was 32.3%.

With `CC1=CC[C@@H]2C(C)(C)C(=O)CC[C@@]2(C)[C@@H]1COc1ccc2ccc(=O)oc2c1`, the growth was 87.7%.

As to `Cc1cnc([C@]23CC[C@@H](C)[C@H](C)[C@H]2C2=CC[C@@H]4[C@@]5(C)Cc6c([nH]c7ccccc67)C(C)(C)[C@@H]5CC[C@@]4(C)[C@]2(C)CC3)o1`, the growth was 20.3% [100 µM].

Take `CCOC(=O)c1nn(C2CCCCO2)c2ccc(NC(=O)CSc3nc4ccccc4c(=O)[nH]3)cc12` (stereo not given): the growth is 105%.

As to `COc1cc2c(=O)[nH]c3cc([N+](=O)[O-])ccc3c2cc1[N+](=O)[O-]`, the growth was 78.5%.

Take `CSc1nc(=S)c2nc(SC)n(-c3ccccc3)c2[nH]1`: the growth is 108%.

For `Nc1nnc(CSc2nnc3n(Cc4ccccc4)c(=O)c4c5c(sc4n23)CCCC5)s1`, the growth was 122%.

Take `CC(C)(C)c1cc(C(=O)Nc2ccccc2C(=O)NCCN)cc(C(C)(C)C)c1`: the growth was -84% (active).

Regarding `O=S(=O)(/N=c1/n(-c2ccccc2)nc2n1CCN2C1=NCCN1)c1ccc(-c2ccccc2)cc1`, the growth is 105%.

For the compound `O=[N+]([O-])c1ccc(O)c(-c2nc3ccccc3s2)c1`, the growth was 64.3%.

As for `Nc1cc(N)c(N=Nc2ccc(S(=O)(=O)O)cc2)cc1N=Nc1ccc(-c2ccc(N=Nc3ccc(O)c(C(=O)O)c3)cc2)cc1`, the growth was 106%.

As for `C=C(CN=[N+]=[N-])[C@@H]1CC[C@]2(C)[C@H](CC[C@@H]3[C@H]4[C@H]5OC(=O)[C@@]4(CCC5(C)C)CC[C@]32C)[C@@]1(C)CCC#N`, the growth is 98.4% [100 µM].

Take `CCOc1ccc(/C=C(\C#N)c2cc3ccccc3[nH]2)cc1`: the growth was 69.7%.

Take `O=[N+]([O-])c1cc([N+](=O)[O-])c(C(F)(F)F)cc1NN=C(c1ccc(O)cc1)c1ccc(O)cc1`: the growth was 94.8%.

Take `O=C1CC(C(F)(F)F)Cc2nc3ccc(Br)cc3cc21` (stereo not given): the growth is 96.5%.
